Our source for the binding signal values is PMC7862700, “An all-to-all approach to the identification of sequence-specific readers for epigenetic DNA modifications on cytosine”.

Test in all cases: DAPPL (digital affinity profiling via proximity ligation, sequencing); 10 mM Tris-HCl pH 7.5, 50 mM NaCl, 1 mM DTT, 4% glycerol, room temperature, 30 min; GST-TFs on glutathione beads, 16-mer random dsDNA library, 0.1% formaldehyde crosslink after washing; high values mean tight binding
For assay [1], the target named is T1, FLI1 (Homo sapiens, UniProt Q01543 1-452).
T1 sequence: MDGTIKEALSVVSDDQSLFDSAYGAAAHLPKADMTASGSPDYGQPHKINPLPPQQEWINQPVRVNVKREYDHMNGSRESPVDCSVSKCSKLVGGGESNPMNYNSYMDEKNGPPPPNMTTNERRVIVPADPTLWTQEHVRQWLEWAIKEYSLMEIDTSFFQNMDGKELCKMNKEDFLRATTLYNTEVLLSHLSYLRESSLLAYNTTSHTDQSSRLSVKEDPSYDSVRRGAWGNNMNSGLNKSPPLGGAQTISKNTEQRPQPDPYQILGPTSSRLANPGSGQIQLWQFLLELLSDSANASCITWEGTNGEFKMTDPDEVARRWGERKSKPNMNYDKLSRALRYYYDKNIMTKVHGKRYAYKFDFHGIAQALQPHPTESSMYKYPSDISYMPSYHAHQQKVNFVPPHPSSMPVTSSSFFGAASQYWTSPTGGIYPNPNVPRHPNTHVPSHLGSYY
The note with it: protein: recombinant; tags: N-terminal GST; dsDNA, one strand shown. The essentials: (§1)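 After expression in yeast as GST fusions, human transcription factors were bound to glutathione beads, DNA-barcoded and mixed with a tag-only sample. The pools were incubated with 200 nmole of a 16-mer random double-stranded DNA library in Tris/NaCl/DTT/glycerol buffer (30 min, room temperature), washed and crosslinked with 0.1% formaldehyde. Proximity ligation with BsaI/T4 ligase ran for 1 h at 37 °C, before PCR amplification and sequencing on an Illumina NextSeq500. Binding signal is a hexamer's read frequency for a factor divided by its frequency for the tag-only sample.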

Assay [2] deals with T2, ELK1 (Homo sapiens, UniProt P19419 1-428).
T2 sequence: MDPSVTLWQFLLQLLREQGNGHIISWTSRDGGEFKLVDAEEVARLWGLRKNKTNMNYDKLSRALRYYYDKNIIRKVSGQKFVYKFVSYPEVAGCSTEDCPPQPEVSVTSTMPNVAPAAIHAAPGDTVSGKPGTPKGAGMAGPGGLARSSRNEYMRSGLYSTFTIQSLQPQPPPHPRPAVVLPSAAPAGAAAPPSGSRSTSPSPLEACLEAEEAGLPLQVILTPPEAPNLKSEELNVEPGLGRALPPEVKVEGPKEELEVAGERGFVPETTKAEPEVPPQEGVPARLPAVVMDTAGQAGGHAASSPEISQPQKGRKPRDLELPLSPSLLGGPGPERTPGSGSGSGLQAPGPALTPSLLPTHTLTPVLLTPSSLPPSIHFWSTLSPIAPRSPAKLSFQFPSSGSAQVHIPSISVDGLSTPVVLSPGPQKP
The note with it: protein: recombinant; tags: N-terminal GST; dsDNA, one strand shown. In a few lines:
as §1

The target of assay [3] is T3, GABPA (Homo sapiens, UniProt Q06546 1-454).
T3 sequence: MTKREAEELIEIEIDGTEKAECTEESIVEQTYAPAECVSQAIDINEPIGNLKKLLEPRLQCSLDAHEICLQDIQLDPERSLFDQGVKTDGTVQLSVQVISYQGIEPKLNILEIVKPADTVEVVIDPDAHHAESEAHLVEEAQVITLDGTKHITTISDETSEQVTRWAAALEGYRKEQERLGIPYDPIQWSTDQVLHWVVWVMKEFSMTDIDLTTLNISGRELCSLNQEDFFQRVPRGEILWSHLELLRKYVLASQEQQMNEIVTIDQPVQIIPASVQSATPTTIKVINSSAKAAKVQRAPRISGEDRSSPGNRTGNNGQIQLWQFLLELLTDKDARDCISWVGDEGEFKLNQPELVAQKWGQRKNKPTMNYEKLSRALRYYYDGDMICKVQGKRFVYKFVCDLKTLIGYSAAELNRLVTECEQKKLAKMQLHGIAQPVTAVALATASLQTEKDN
The note with it: protein: recombinant; tags: N-terminal GST; dsDNA, one strand shown. The essentials:
as §1

The target in assay [4] is T4, ERG (Homo sapiens, UniProt P11308 1-479).
T4 sequence: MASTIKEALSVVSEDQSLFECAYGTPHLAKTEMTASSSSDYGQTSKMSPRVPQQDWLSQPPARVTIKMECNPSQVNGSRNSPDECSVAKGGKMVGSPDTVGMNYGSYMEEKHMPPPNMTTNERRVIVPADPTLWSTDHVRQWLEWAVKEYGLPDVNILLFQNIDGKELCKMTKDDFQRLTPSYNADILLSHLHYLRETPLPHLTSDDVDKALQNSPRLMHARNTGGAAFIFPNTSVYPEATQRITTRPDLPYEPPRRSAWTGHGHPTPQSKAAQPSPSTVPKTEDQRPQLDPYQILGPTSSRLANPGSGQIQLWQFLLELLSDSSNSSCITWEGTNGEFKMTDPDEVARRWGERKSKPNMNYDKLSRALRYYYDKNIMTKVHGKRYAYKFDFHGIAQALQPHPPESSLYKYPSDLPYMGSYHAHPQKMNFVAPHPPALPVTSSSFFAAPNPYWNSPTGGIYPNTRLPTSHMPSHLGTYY
The note with it: protein: recombinant; tags: N-terminal GST; dsDNA, one strand shown. In a few lines: as §1

Assay [5] addresses ELF1 (Homo sapiens, UniProt P32519 1-619). The note with it: protein: recombinant; tags: N-terminal GST; dsDNA, one strand shown. The essentials:
as §1

Assay [6] addresses T5, EHF (Homo sapiens, UniProt Q9NZC4 1-300).
T5 sequence: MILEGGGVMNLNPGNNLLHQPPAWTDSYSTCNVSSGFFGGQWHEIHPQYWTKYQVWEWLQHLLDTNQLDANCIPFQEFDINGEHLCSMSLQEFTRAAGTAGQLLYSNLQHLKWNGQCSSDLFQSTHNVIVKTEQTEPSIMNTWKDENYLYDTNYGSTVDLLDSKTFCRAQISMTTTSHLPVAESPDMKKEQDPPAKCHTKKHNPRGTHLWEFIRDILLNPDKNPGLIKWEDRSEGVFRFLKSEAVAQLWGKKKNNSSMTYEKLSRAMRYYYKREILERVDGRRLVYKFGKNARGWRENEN
The note with it: protein: recombinant; tags: N-terminal GST; dsDNA, one strand shown. The essentials:
as §1

The target in assay [7] is SPI1 (Homo sapiens, UniProt P17947 1-270). The note with it: protein: recombinant; tags: N-terminal GST; dsDNA, one strand shown. The essentials:
as §1

The target in assay [8] is SPIB (Homo sapiens, UniProt Q01892 1-262). The note with it: protein: recombinant; tags: N-terminal GST; dsDNA, one strand shown. The essentials: as §1
SPIB, sequence (Q01892 whole entry): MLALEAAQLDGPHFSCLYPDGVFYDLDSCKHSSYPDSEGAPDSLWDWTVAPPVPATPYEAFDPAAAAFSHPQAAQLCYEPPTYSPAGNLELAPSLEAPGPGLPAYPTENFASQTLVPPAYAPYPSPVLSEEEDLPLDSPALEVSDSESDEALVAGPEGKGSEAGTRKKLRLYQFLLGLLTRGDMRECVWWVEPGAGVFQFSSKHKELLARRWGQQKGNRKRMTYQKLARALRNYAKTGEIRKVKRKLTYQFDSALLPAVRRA
Assay [9] concerns the target T6, ELK3 (Homo sapiens, UniProt P41970 1-407).
T6 sequence: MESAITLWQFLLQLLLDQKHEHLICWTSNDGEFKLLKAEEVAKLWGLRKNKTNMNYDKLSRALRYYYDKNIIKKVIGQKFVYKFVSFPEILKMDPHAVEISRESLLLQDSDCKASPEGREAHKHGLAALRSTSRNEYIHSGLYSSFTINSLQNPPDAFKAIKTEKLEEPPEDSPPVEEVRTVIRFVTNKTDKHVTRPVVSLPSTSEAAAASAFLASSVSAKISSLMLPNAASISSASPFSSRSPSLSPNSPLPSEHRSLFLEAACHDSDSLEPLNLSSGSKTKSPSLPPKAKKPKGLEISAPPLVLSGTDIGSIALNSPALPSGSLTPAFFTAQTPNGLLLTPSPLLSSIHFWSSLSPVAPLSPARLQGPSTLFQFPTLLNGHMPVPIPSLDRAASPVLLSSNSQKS
The note with it: protein: recombinant; tags: N-terminal GST; dsDNA, one strand shown. The essentials:
as §1

Assay [10] deals with T7, FEV (Homo sapiens, UniProt Q99581 1-238).
T7 sequence: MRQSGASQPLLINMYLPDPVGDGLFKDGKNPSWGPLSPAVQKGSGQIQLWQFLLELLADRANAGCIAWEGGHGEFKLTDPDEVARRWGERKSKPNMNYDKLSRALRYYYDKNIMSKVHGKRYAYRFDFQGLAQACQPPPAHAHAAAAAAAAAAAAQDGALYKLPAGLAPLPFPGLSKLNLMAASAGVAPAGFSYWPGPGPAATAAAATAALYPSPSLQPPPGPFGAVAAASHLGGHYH
The note with it: protein: recombinant; tags: N-terminal GST; dsDNA, one strand shown. In a few lines: as §1

Assay [11] concerns the target ETV5 (Homo sapiens, UniProt P41161 1-510). The note with it: protein: recombinant; tags: N-terminal GST; dsDNA, one strand shown. In a few lines: as §1
Assay [12] has as its target HSF1 (Homo sapiens, UniProt Q00613 1-529). The note with it: protein: recombinant; tags: N-terminal GST; chain copies: 3; dsDNA, one strand shown. In a few lines: as §1
Assay [13] has as its target T8, SPIC (Homo sapiens, UniProt Q8N5J4 1-248).
T8 sequence: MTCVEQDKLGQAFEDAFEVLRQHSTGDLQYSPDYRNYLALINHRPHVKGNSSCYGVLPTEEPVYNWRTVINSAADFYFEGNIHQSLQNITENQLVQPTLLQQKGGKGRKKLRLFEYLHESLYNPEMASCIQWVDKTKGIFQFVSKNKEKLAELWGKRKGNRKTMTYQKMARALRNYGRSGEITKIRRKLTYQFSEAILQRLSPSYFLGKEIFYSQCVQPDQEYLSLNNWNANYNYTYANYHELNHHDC
The note with it: protein: recombinant; tags: N-terminal GST; dsDNA, one strand shown. The essentials:
as §1

Assay [14] has as its target ELF4 (Homo sapiens, UniProt Q99607 1-663). The note with it: protein: recombinant; tags: N-terminal GST; dsDNA, one strand shown. In a few lines: as §1
In assay [15] the target is T9, ELK4 (Homo sapiens, UniProt P28324-2 1-405).
T9 sequence: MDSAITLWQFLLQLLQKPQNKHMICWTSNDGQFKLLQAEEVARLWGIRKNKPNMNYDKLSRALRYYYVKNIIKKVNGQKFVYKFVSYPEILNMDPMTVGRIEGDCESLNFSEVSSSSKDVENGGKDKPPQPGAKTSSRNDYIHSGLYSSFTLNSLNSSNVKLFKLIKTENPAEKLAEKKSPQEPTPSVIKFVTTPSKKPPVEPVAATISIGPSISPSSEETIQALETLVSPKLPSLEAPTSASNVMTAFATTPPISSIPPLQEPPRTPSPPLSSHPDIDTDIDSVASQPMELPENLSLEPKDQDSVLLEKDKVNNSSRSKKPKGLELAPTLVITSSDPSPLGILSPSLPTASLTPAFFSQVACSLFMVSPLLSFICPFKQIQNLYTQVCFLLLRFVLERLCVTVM
The note with it: protein: recombinant; tags: N-terminal GST; dsDNA, one strand shown. The essentials: as §1

For assay [16], the target named is T10, ETV2 (Homo sapiens, UniProt O00321 1-342).
T10 sequence: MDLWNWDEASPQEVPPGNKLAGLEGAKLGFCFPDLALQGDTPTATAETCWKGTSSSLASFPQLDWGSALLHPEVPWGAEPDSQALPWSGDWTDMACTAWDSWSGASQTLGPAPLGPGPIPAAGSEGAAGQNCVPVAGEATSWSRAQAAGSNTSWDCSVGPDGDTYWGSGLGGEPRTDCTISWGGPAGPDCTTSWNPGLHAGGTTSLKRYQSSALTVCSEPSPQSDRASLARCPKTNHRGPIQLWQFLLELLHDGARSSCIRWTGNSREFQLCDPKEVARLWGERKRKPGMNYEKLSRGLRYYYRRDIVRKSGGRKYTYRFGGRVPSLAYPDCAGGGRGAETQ
The note with it: protein: recombinant; tags: N-terminal GST; dsDNA, one strand shown. In a few lines:
as §1

In assay [17] the target is T11, ELF3 (Homo sapiens, UniProt P78545 1-371).
T11 sequence: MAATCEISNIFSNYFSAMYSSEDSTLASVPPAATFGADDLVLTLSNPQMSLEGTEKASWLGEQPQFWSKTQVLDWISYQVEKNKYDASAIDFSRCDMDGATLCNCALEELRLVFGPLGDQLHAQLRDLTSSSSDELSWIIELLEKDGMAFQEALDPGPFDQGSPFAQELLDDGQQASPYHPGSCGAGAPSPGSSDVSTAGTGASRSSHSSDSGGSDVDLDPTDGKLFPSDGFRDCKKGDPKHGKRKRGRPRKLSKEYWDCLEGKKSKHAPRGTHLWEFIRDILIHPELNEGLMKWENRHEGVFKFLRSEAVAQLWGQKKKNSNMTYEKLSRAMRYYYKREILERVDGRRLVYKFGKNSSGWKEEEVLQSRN
The note with it: protein: recombinant; tags: N-terminal GST; dsDNA, one strand shown. In a few lines:
as §1

For assay [18], the target named is CRX (Homo sapiens, UniProt O43186 1-299). The note with it: protein: recombinant; tags: N-terminal GST; dsDNA, one strand shown. In a few lines:
as §1

The target in assay [19] is ETV1 (Homo sapiens, UniProt P50549 1-477). The note with it: protein: recombinant; tags: N-terminal GST; dsDNA, one strand shown. The essentials:
as §1

HSF1, sequence (Q00613 whole entry): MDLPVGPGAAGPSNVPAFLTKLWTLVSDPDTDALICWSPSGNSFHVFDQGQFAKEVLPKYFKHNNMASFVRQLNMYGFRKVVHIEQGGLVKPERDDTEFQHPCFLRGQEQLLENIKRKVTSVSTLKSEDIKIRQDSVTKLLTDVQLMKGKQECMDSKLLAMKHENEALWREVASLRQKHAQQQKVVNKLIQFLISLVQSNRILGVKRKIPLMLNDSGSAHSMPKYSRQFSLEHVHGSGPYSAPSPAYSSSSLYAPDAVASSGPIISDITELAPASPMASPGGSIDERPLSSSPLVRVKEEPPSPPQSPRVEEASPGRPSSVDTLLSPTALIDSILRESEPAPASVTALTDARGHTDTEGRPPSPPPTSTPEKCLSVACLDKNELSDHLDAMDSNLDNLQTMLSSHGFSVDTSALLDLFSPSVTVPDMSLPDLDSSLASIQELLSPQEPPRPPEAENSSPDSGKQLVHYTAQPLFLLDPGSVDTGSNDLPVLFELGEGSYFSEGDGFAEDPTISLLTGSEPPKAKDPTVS
CRX, sequence (O43186 whole entry): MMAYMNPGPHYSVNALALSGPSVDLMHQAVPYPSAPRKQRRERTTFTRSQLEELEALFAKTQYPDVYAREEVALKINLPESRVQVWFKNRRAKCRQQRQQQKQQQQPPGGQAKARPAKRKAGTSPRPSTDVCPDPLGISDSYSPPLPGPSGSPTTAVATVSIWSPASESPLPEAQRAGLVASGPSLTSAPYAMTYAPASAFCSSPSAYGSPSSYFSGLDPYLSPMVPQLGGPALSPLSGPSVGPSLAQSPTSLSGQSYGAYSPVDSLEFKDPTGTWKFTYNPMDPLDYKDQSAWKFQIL
ETV5, sequence (P41161 whole entry): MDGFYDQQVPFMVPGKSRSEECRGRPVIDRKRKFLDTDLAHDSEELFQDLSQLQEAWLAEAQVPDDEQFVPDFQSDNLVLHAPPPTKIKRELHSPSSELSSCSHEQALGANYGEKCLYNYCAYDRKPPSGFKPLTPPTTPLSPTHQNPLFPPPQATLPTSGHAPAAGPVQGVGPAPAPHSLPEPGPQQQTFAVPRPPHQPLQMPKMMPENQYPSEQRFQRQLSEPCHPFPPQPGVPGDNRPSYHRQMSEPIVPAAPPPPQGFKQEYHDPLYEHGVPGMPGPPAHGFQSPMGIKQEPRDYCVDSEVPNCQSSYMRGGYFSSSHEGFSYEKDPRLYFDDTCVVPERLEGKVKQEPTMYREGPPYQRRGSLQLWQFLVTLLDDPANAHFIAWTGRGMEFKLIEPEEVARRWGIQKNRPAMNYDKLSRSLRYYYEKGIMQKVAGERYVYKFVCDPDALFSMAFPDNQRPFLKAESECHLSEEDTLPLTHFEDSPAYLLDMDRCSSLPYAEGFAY
ELF4, sequence (Q99607 whole entry): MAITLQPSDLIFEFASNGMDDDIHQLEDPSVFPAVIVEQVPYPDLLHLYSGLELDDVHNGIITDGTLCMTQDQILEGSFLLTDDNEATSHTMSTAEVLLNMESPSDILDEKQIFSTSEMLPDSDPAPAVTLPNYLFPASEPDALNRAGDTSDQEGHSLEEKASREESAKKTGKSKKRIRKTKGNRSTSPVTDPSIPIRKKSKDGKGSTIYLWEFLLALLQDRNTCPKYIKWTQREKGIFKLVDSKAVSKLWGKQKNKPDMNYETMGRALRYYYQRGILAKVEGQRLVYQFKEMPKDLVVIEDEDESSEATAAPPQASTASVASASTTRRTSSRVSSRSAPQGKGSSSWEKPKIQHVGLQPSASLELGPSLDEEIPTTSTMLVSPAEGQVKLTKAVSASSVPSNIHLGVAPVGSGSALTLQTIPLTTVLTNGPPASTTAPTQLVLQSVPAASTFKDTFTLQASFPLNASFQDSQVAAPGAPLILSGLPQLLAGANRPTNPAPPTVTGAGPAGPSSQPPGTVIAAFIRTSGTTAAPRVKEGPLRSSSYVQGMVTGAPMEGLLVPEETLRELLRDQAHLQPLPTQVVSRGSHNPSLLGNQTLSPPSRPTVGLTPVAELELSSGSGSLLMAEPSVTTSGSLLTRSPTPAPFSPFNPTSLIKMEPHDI
ELF1, sequence (P32519 whole entry): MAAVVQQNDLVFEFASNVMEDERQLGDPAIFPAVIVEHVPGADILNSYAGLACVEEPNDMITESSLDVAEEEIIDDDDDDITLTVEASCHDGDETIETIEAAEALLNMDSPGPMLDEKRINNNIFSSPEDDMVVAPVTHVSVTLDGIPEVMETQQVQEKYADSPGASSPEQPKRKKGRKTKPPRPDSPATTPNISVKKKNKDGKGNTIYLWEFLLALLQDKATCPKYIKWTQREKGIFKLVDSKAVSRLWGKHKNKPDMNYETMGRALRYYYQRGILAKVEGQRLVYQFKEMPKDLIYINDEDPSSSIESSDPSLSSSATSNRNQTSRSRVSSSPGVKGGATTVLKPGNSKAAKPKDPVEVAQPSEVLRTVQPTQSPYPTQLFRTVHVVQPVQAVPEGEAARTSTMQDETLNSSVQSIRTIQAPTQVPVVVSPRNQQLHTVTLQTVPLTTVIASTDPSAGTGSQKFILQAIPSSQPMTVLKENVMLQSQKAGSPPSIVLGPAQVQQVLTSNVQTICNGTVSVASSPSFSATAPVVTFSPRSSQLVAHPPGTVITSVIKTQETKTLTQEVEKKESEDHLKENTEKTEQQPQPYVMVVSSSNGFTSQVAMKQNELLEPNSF
ETV1, sequence (P50549 whole entry): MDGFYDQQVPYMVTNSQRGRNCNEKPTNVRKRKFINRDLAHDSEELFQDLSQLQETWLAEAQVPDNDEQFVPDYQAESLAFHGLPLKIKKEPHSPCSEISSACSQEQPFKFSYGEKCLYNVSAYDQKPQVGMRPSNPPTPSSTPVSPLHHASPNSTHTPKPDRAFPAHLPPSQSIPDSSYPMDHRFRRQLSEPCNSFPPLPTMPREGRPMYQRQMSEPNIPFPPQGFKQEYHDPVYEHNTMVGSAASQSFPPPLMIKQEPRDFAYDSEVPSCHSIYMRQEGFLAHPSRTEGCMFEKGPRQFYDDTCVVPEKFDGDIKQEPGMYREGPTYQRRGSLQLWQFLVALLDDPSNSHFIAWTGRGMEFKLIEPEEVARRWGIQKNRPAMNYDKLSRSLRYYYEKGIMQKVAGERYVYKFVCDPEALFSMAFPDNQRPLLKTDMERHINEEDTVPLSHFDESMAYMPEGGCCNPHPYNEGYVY

As to CTCGAA, the binding signal was 1.23 fold enrichment (6-mer frequency, TF over GST control) in assay [1]; 1.12 fold enrichment (6-mer frequency, TF over GST control) in [2]; 1.26 fold enrichment (6-mer frequency, TF over GST control) in assay [3]; 1.13 fold enrichment (6-mer frequency, TF over GST control) in [4]; 1.18 fold enrichment (6-mer frequency, TF over GST control) in [5]; 1.21 fold enrichment (6-mer frequency, TF over GST control) in assay [6]. Moreover, the binding signal in assay [7] was 1.17 fold enrichment (6-mer frequency, TF over GST control); in assay [8] it was 1.12 fold enrichment (6-mer frequency, TF over GST control); in assay [9], 1.21 fold enrichment (6-mer frequency, TF over GST control); in assay [10] it was 1.17 fold enrichment (6-mer frequency, TF over GST control); in [11] it was 1.2 fold enrichment (6-mer frequency, TF over GST control); in assay [12] it was 4.2 fold enrichment (6-mer frequency, TF over GST control). The binding signal was 1.15 fold enrichment (6-mer frequency, TF over GST control) in [13]; 1.2 fold enrichment (6-mer frequency, TF over GST control) in assay [14]; 1.34 fold enrichment (6-mer frequency, TF over GST control) in assay [15]; 1.16 fold enrichment (6-mer frequency, TF over GST control) in [16]; 1.11 fold enrichment (6-mer frequency, TF over GST control) in assay [17]; 1.9 fold enrichment (6-mer frequency, TF over GST control) in assay [18]. Besides, in [19], the binding signal is 1.1 fold enrichment (6-mer frequency, TF over GST control).
